Test results reported in PubChem BioAssay (Tox21).
Inconclusive results are not listed. The source made the active and inactive calls. Unless noted, calls follow the shape of the dose curve; as a rule, active = well fitted curve in the direction sought with a large enough effect in the repeat runs; inconclusive = weak or mixed curves; inactive = no such curve, though single readings can be large; an effect the other way counts as inactive or inconclusive.

Assays:
[1] = qHTS assay for small molecule agonists of the p53 signaling pathway (AID 651631; calls by dose curve; also: nearly all actives have a fitted effect of over 15% in size)
In short: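 Fluorescence intensity from cleaved LiveBLAzer B/G substrate (2 h, room temperature) served as the signal. Beforehand, HCT-116 reporter cells bearing p53 response elements were treated 16 h at 37 °C with DMSO-dissolved compounds.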

[2] = qHTS assay for small molecules that induce genotoxicity in human embryonic kidney cells expressing luciferase-tagged ATAD5 (AID 651632); also: nearly all actives have a fitted effect of over 15% in size
In short: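 Luminescent reporter readout, HEK293T ATAD5-luc line: 16 hr drug exposure (37C, 5% CO2) followed by Amplite, 30 min RT.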

[3] = qHTS assay for small molecule agonists of the p53 signaling pathway - cell viability (AID 651633; calls by dose curve;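 also: p53RE-bla HCT reporter cells with a stable beta-lactamase p53 reporter; nearly all actives have a fitted effect of over 30% in size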)
In short: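 p53RE-bla cells, seeded at 4,000 per well and rested 5 h at 37 C/5% CO2, received compounds in DMSO for 16 h at 37 C. CellTiter-Glo was then added, and luminescence was read after 30 min at room temperature to gauge cytotoxicity.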

[4] = qHTS assay for small molecules that induce genotoxicity in human embryonic kidney cells expressing luciferase-tagged ATAD5 - cell viability (AID 651634; calls by dose curve; also: nearly all actives have a fitted effect of over 25% in size)
In short: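 Viability read: CellTiter-Fluor fluorescence, 30 min at 37C. Cells: HEK293T, luciferase-tagged ATAD5. Exposure: 15.5 hr, 37C, 5% CO2, compound or DMSO vehicle.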

[5] = qHTS assay for small molecule disruptors of the mitochondrial membrane potential - cell viability (AID 720634; calls by dose curve;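 also: human HepG2 liver cancer cells; nearly all actives have a fitted effect of over 20% in size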)
In short: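 HepG2, 1 hr compound, 37 C. ATP luminescence via CellTiter-Glo, 30 min RT, same well as m-MPI.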

[6] = qHTS assay to test for compound auto fluorescence at 590 nm (red) in HepG2 cells (AID 720674)
In short: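 Rose Bengal sodium served as the red fluorophore standard. HepG2 monolayers (overnight attachment, MEM with 10% FBS) were exposed to test compounds for 1 hr at 37 C and read at Ex 540/Em 590 nm.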

[7] = qHTS assay to test for compound auto fluorescence at 535 nm (green) in HepG2 cells (AID 720675)
[8] = qHTS assay to test for compound auto fluorescence at 460 nm (blue) in HEK293 cells (AID 720678)
In short: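 HEK293 cells (2,000/well, medium with 10% dialyzed FBS) attached 4-5 hr, then exposed to compound overnight at 37C, 5% CO2. Blue fluorescence read at 405/460 nm, with triamterene as reference fluorophore.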

[9] = qHTS assay to test for compound auto fluorescence at 535 nm (green) in HEK293 cells (AID 720680)
[10] = qHTS assay to test for compound auto fluorescence at 460 nm (blue) in HEK293 cell free culture (AID 720681)
In short: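 Test compounds were pinned into cell-free culture medium (DMEM with 10% FBS) and fluorescence was read directly at Ex/Em 405/460 nm. Signals were expressed as fluorescence equivalents of triamterene, with DMSO vehicle as control.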

[11] = qHTS assay to test for compound auto fluorescence at 535 nm (green) in HEK293 cell free culture (AID 720682)
In short: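 Intrinsic compound fluorescence is measured in culture medium containing 10% FBS, with excitation at 485 nm and detection at 535 nm, referenced to fluorescein.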

[12] = qHTS assay to test for compound auto fluorescence at 590 nm (red) in HEK293 cell free culture (AID 720683)
In short: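 Tox21 10K library compounds were pinned into cell-free DMEM with 10% FBS and fluorescence was read at excitation 540 nm. Activity is expressed as Rose Bengal sodium equivalency.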

[13] = qHTS assay to test for compound auto fluorescence at 590 nm (red) in HepG2 cell free culture (AID 720684)
In short: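 Red fluorescence (540 nm excitation, 590 nm emission) was measured after compound transfer into cell-free MEM supplemented with 10% FBS. Values are equivalencies against Rose Bengal sodium.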

[14] = qHTS assay to test for compound auto fluorescence at 460 nm (blue) in HepG2 cell free culture (AID 720685)
In short: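 Compound (23 nL) or DMSO pinned into cell-free MEM with 10% FBS; blue fluorescence read at 405/460 nm excitation/emission, expressed as auto-fluorescence equivalency to triamterene.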

[15] = qHTS assay to test for compound auto fluorescence at 535 nm (green) in HepG2 cell free culture (AID 720686)
[16] = qHTS assay to test for compound auto fluorescence at 460 nm (blue) in HepG2 cells (AID 720687)
In short: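 Cells (2,000/well in MEM with 10% FBS) attached overnight at 37 C, then were exposed to compound or DMSO for 1 hr at 37 C, 5% CO2. Fluorescence read at Ex/Em 405/460 nm, expressed as triamterene-equivalent signal.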

[17] = qHTS assay for small molecule disruptors of the mitochondrial membrane potential (AID 720635)
In short: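 HepG2 cells (2,000/well) attached overnight at 37C, then took compound for 1 hr at 37C, 5% CO2. Mito-MPS dye was added for 30 min; fluorescence was read at 490/535 nm (monomers) and 540/590 nm (aggregates).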

[18] = qHTS assay to test for compound auto fluorescence at 590 nm (red) in HEK293 cells (AID 720679)
In short: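 HEK293 cells (2,000/well, 10% dialyzed FBS) attached 4-5 hr, then dosed with compound or DMSO and incubated overnight at 37C, 5% CO2. Red fluorescence read at 540/590 nm, Rose Bengal sodium as reference fluorophore.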

[19] = target: Glucocorticoid receptor (Homo sapiens) (UniProt P04150); assay: qHTS assay to identify small molecule agonists of the glucocorticoid receptor (GR) signaling pathway (AID 720691; active = well fitted activation curve with a large enough effect in the signal ratio in the repeat runs, not every such curve was filed as active; the % refers to the signal ratio); details: GR-bla HeLa, beta-lactamase reporter ratio, 18 h; activation: at 62.4 µM (top of the series)
Chain of Glucocorticoid receptor (Homo sapiens) (P04150 whole entry, looked up): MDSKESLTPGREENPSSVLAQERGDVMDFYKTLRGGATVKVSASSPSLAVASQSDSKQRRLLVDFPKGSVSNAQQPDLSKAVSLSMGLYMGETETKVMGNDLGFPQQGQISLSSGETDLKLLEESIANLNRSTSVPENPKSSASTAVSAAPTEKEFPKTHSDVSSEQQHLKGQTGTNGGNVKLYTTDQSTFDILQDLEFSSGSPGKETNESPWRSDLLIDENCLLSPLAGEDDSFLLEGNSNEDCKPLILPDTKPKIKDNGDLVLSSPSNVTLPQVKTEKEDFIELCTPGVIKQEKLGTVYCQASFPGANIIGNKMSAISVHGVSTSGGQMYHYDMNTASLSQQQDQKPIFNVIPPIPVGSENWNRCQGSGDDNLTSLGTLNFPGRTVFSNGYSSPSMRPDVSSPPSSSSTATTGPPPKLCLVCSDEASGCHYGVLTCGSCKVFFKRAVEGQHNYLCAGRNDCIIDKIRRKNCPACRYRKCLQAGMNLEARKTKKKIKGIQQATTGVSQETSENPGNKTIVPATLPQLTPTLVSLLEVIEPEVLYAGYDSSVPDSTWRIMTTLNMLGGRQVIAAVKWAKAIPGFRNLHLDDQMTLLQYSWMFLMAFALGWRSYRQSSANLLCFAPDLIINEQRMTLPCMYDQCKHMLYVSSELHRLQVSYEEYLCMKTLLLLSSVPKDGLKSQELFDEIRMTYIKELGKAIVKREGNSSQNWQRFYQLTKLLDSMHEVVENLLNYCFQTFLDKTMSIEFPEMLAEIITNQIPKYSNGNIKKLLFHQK
In short: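 qHTS in GR-bla HeLa cells: 4 h settling at 37 C/5% CO2, 18 h compound incubation at 37 C, 2 h LiveBLAzer B/G FRET substrate at room temperature, fluorescence intensity measured.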

[20] = target: Glucocorticoid receptor (Homo sapiens) (UniProt P04150); assay: qHTS assay to identify small molecule antagonists of the glucocorticoid receptor (GR) signaling pathway (AID 720692; active = well fitted inhibition curve with a large enough effect in the signal ratio in the repeat runs, not every such curve was filed as active; the % refers to the signal ratio)
In short: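 Inhibition of glucocorticoid signalling is measured in HeLa cells with a GRE-controlled beta-lactamase reporter; cells are co-treated with compound and 5 nM dexamethasone (final) for 18 h before FRET substrate readout.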

Measured: Potency

O=c1[nH]nnc2ccccc12
not listed: [17] | [18] | [19] | [20]
inactive: all other assays above

O=c1[nH]c(=O)n([C@H]2C[C@H](O)[C@@H](CO)O2)cc1Br
not listed: [18] | [19] | [20]
inactive: all other assays above

c1ccc2scnc2c1
not listed: [8] | [14] | [17]
inactive: all other assays above

CC1=C(C)S(=O)(=O)CCS1(=O)=O
not listed: [16] | [17]
inactive: all other assays above

CCc1cccc(C)c1N
not listed: [20]
inactive: all other assays above

Cc1ccc(N(C)C)cc1
not listed: [16] | [20]
inactive: all other assays above

CCCCCCOCCO
inactive: all assays above

O=C(O)c1cc(=O)c2c(OCC(O)COc3cccc4oc(C(=O)O)cc(=O)c34)cccc2o1
not listed: [8] | [16] | [18] | [19] | [20]
inactive: all other assays above

C[C@H]1C[C@H]2[C@@H]3CCC4=CC(=O)C=C[C@]4(C)[C@@]3(F)[C@@H](O)C[C@]2(C)[C@@]1(O)C(=O)CO
not listed: [8] | [14] | [16] | [19] | [20]
inactive: all other assays above

CCC(O)OC(O)CC (centres undefined)
not listed: [17]
inactive: all other assays above

C=CCNC(N)=S
not listed: [8] | [14] | [17] | [19] | [20]
inactive: all other assays above

Cc1cccc(O)c1
not listed: [16] | [17] | [20]
inactive: all other assays above

C=C(C)C(=O)OCCOCCOCCOC(=O)C(=C)C
not listed: [14] | [17] | [18] | [20]
inactive: all other assays above

CCCCCCCCCC
not listed: [8] | [19] | [20]
inactive: all other assays above

CC(=O)CC(=O)Nc1ccccc1C
not listed: [17]
inactive: all other assays above

O=C(CC(C(=O)OC1CCCCC1)S(=O)(=O)O)OC1CCCCC1 (centres undefined)
not listed: [8] | [14] | [20]
inactive: all other assays above

CN(C)CCCN
not listed: [20]
inactive: all other assays above
